Inconclusive results are not listed. A call without a number means that no potency is given here. More than one record can exist for a structure, and the calls need not agree. Calls of active or inactive are those of the source. Calls come from the whole dose curve; as a rule, active = well fitted curve in the direction sought with a large enough effect in the repeat runs; inconclusive = weak or mixed curves; inactive = no such curve, though single readings can be large; an effect the other way counts as inactive or inconclusive.
Test system: not listed separately
Assay: Caspase-3/7 induction in HepG2 cells by small molecules, qHTS cell viability counter screen (AID 1346981); note: nearly all actives have a fitted effect of over 30% in size
Conditions: CellTiter-Fluor fluorescence, 17 h; series mostly up to 92.4 µM; activity change, negative = cytotoxicity: at the top concentration
Summary of the method: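 Viability determined by CellTiter-Fluor fluorescence in HepG2 wells also used for the luminescent Caspase-Glo 3/7 read. Compounds were present for 16 hr at 37 C, 5% CO2 before reagent addition.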

SMILES	Potency	activity change, negative = cytotoxicity
C[C@H]1C[C@@H]2[C@H]([C@@H](O)C[C@@]3(C)[C@H]2CC[C@]3(O)C(=O)CO)[C@@]2(C)C=CC(=O)C=C12	inactive	–
O=C(O)CC(C(=O)O)C(CC(=O)O)C(=O)O (stereo unspecified)	–	-1.23% (inactive)
CC(O)COCC(C)O (stereo unspecified)	inactive	–
NNc1nncc2ccccc12	inactive	–
CCCCCCCCCCCCS	inactive	–
COCCCOc1ccnc(CS(=O)c2nc3ccccc3[nH]2)c1C (stereo unspecified)	inactive	–
OCCOCCN1CCN(C2=Nc3ccccc3Sc3ccccc32)CC1	–	-2.46% [at 42.5 µM] (inactive)
Cc1ccc(S(N)(=O)=O)cc1	–	-1.28% (inactive)
CCCCCCCCC/C=C/CC1CC(=O)OC1=O (stereo unspecified)	inactive	–
OCc1cccnc1	inactive	–

Biological target: Nuclear receptor subfamily 1 group I member 2 (Homo sapiens) (UniProt O75469)
Assay: Human pregnane X receptor (PXR) small molecule agonists, qHTS assay (AID 1346982); note: nearly all actives have a fitted effect of over 35% in size; note: potency is the fitted concentration of half-maximal effect
Conditions: PXR-Luc HepG2, CYP3A4 luciferase reporter, 24 h; series mostly up to 92.4 µM; activation: at the top concentration
Summary of the method: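 Compound-induced hPXR transactivation of a CYP3A4 luciferase reporter was scored in HepG2 PXR-Luc cells over 24 hr at 37 C, 5% CO2, by luminescence.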

Chain of Nuclear receptor subfamily 1 group I member 2 (Homo sapiens) (O75469 whole entry, looked up): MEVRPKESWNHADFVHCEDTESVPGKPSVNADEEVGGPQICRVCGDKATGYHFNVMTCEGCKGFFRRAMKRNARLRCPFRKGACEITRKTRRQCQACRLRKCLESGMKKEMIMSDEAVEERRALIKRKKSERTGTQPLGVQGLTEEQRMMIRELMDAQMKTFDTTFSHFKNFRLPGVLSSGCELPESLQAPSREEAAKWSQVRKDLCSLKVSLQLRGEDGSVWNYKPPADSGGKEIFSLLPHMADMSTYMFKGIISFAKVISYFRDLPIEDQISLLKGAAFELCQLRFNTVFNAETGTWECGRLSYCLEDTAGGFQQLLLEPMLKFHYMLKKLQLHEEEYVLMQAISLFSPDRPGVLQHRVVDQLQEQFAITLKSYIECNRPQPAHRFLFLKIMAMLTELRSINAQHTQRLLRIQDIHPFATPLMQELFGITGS

SMILES	Potency	activation
O=C(O)CCCCCCCCCCC(=O)O	inactive	–
O=S1(=O)CC=CC1	52.6 µM (active) and inactive	–
CC1=C(C)S(=O)(=O)CCS1(=O)=O	inactive	–
O=C1CCC(N2C(=O)c3ccccc3C2=O)C(=O)N1 (stereo unspecified)	inactive	–
O=C(O)c1ccc2c(c1)C(=O)OC2=O	–	6.19% (inactive)
Cc1cc(C)c(C)cc1C	inactive	–
O=[N+]([O-])c1ccc(/C=C/c2ccc([N+](=O)[O-])cc2S(=O)(=O)O)c(S(=O)(=O)O)c1	inactive	–
CN(C)CCOCCN(C)C	inactive	–
c1c[nH]cn1	inactive	–
CCCCCC/C(C=O)=C\c1ccccc1	inactive	–
Nc1ccccc1[N+](=O)[O-]	–	23.3% (inactive)
Cc1occc(=O)c1O	inactive	–
Cc1cccc(O)c1	inactive	–
CCCCN(CCCC)CCCC	inactive	–
O=C(OCCOCCOC(=O)c1ccccc1)c1ccccc1	inactive	–
Fc1ccc(Br)cc1	inactive	–
